The text below walks through data of PubChem BioAssay.

Experiment [1] can be described thus: resazurin metabolic signal in HepG2 cells – cell-based, resazurin fluorescence, 24 h, PK04 Diversity Set, profiling panel (AID 1172). Also: test concentration not given here. To be noted: HepG2 viability, higher = more signal. Background: The colour change of resazurin is a common sign of viable cells or microbes.
Experiment [2] is described as follows: budding yeast growth changes without added modifier – OD600, strain BY4716, 24 h, basal condition, primary screen (AID 1173). The note with it: S. cerevisiae BY4716 growth, OD600, 24 h; higher = more signal, called active from +8 up or from −8 down.
A short description of experiment [3]: viability profiling in MM1S myeloma cells – cell-based, resazurin fluorescence, basal, 24 h, PK04 Diversity Set, profiling panel (AID 1174).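 Also: MM1S multiple myeloma cell line; test concentration not given here.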 To be noted: higher = more signal, called active from +8 up or from −8 down.
For experiment [4], the target named is Dihydroorotate dehydrogenase (quinone), mitochondrial (Plasmodium falciparum (isolate 3D7)) (UniProt Q08210). In words: inhibition of P. falciparum DHODH – biochemical, C-terminal His tag, absorbance 600 nm, primary screen (AID 1175).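 Also: recombinant parasite enzyme with a five histidine tag at its C terminus; test concentration not given here.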 To be noted: PfDHODH enzyme, DCIP absorbance 600 nm; higher = more signal, called active from +8 up or from −8 down.
The nature of experiment [5]: inhibition of PAO1 biofilm formation – strain PAO1, LB-PBS medium, absorbance 600 nm, primary screen (AID 1176). Also: test concentration not given here. The note with it: P. aeruginosa PAO1 growth/biofilm, A600, 12 h; higher = more signal.
Experiment [6] in a line: growth modulation of vineyard yeast isolate – strain RM11-1a, OD600, basal, 24 h, primary screen (AID 1177).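 Also: cultures grown under basal conditions with no added stressor; test concentration not given here.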 The note with it: S. cerevisiae RM11-1a growth, OD600, 24 h; higher = more signal, called active from +8 up or from −8 down.
A short description of experiment [7]: growth of efflux-deficient E. coli DRC39 – strain DRC39, OD650, 24 h, E. coli filamentation inducers, primary screen (AID 1178).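 Also: growth measured as culture turbidity by optical density at 650 nm; test concentration not given here.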 The note with it: E. coli DRC39 acrAB, higher = more signal, called active from +8 up or from −8 down.
Experiment [8] in a line: growth of efflux-deficient E. coli DRC39 – strain DRC39, OD650, 48 h, E. coli filamentation inducers, primary screen (AID 1179).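 Also: screen aims at cell division blockers that make cells filament.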 To be noted: E. coli DRC39 delta-acrAB growth, higher = more signal, called active from +8 up or from −8 down.
A short description of experiment [9]: viability profiling in RPMI8226 myeloma cells – cell-based, resazurin fluorescence, basal, 24 h, PK04 Diversity Set, profiling panel (AID 1180).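 Also: RPMI8826 multiple myeloma cell line at 5000 cells per well; test concentration not given here.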 The note with it: higher = more signal.
The target in experiment [10] is E3 ubiquitin-protein ligase XIAP (Homo sapiens) (UniProt P98170). In words: small molecules binding XIAP protein – biophysical, small-molecule microarray, fluorescence 635 nm, primary screen (AID 1181).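 Also: score merges 667 nm emission and signal to noise over triplicate slides.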 To be noted: higher = more signal.

Activity calls are given as the source filed them. Unless noted, no rule for the calls is given here.

Dihydroorotate dehydrogenase (quinone), mitochondrial (Plasmodium falciparum (isolate 3D7)), sequence (Q08210 whole entry, looked up): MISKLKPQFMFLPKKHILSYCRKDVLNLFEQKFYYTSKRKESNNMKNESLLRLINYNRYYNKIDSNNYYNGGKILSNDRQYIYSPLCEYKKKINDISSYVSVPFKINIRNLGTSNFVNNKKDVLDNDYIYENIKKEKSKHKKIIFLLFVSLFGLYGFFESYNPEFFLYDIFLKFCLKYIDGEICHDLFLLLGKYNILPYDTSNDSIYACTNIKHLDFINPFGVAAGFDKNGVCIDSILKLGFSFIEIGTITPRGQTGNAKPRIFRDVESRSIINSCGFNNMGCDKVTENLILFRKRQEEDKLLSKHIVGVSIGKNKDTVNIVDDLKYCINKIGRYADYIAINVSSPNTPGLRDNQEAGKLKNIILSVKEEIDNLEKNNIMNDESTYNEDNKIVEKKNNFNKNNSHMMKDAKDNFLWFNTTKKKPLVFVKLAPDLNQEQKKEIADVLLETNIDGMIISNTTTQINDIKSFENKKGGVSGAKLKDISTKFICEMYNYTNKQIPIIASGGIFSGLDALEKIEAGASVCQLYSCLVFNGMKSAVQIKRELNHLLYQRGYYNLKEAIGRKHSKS
E3 ubiquitin-protein ligase XIAP (Homo sapiens), sequence (P98170 whole entry, looked up): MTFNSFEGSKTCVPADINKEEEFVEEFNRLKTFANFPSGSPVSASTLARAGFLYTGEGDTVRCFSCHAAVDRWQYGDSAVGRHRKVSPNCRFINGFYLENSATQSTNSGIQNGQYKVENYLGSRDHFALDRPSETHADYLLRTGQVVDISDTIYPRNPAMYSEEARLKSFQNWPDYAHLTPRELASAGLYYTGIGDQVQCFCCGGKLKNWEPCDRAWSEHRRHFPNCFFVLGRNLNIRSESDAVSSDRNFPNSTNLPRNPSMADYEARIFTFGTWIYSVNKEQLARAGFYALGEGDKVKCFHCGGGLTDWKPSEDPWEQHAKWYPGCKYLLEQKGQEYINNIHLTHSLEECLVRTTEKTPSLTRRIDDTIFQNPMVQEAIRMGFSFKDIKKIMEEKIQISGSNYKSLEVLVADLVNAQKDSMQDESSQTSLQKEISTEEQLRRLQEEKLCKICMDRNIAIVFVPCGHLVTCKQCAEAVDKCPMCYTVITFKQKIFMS

Consider `CC(C)=CCCC(C)=CCON=C1C[C@@H](O)[C@@H](O)[C@@H]2[C@@H]3C(=O)N(C(C)(C)C)C(=O)[C@@H]3CC[C@H]12`, for which the z-score is -0.369 in experiment [1]; -0.352 (inactive) in [2]; -0.274 (inactive) in experiment [3]; 0.152 (inactive) in [5]; -0.264 (inactive) in experiment [6]; 0.27 (inactive) in experiment [7]. Moreover, the z-score in experiment [8] was 0.612 (inactive); in experiment [9], -0.245. Besides, the composite z-score in experiment [4] was -0.108 (inactive); in experiment [10] it was -0.172.

On to `CC(C)=CCCC(C)=CCON=C1C[C@@H](O)[C@@H](O)[C@@H]2[C@@H]3C(=O)N(c4cccc(Oc5ccccc5)c4)C(=O)[C@@H]3CC[C@@H]12`, for which the z-score in [1] is 0.171; in experiment [2], -1.86 (inactive); in experiment [3] it was 0.815 (inactive); in experiment [5] it was 0.0001 (inactive); in experiment [6], -0.556 (inactive); in experiment [7] it was 0.615 (inactive). Moreover, the figures for the z-score in experiment [8] and in [9] were -0.923 (inactive) and -0.198, respectively. Besides, the results for the composite z-score in experiment [4] and in [10] were -2.48 (inactive) and 0.0368, respectively.

`COC(=O)[C@@H]1CC[C@H](C)[C@@H](c2ccc(C)cc2)N1C(=O)c1ccc(C=NOCC[C@@H]2C=C[C@H](OC(C)=O)[C@@H](COC(C)=O)O2)cc1`: the z-score in experiment [1] was -0.574; in experiment [2], 1.76 (inactive); in experiment [3], -0.761 (inactive); in experiment [5], 0.888 (inactive); in experiment [6] it was 1.98 (inactive); in [7], 0.667 (inactive). Moreover, the results for the z-score in experiment [8] and in experiment [9] were -0.62 (inactive) and -0.337, respectively. Also, the composite z-score in experiment [4] is 1.16 (inactive); in experiment [10], -0.291.

For `O=C1C[C@@H](O)[C@@H](O)[C@@H]2[C@@H]3C(=O)N(Cc4ccccc4)C(=O)[C@@H]3CC[C@@H]12`, the z-score in [1] was 0.568; in experiment [2], 0.178 (inactive); in experiment [3], 0.144 (inactive); in experiment [5] it was -0.425 (inactive); in experiment [6], 0.0564 (inactive); in experiment [7], -0.7 (inactive). Moreover, the figures for the z-score in [8] and in experiment [9] were -0.564 (inactive) and 0.112, respectively. In addition, the figures for the composite z-score in experiment [4] and in [10] were 0.378 (inactive) and 0.126, respectively.

For the molecule `CON=C1[C@H]2CCn3c(=O)n(-c4ccccc4)c(=O)n3[C@H]2[C@H](O)[C@@H]2O[C@H]12`, the z-score in [1] was 0.348; in experiment [2], -1.45 (inactive); in [3], 0.333 (inactive); in experiment [5], 0.335 (inactive); in [6], -2.21 (inactive); in [7], 0.0966 (inactive). Moreover, the figures for the z-score in experiment [8] and in [9] were -1.03 (inactive) and 0.116, respectively. Moreover, the composite z-score in experiment [4] was -0.984 (inactive); in experiment [10] it was 0.0159.

With `CC[C@@H](c1ccccc1)n1c(=O)n2n(c1=O)[C@H]1[C@H](O)[C@@H]3O[C@@H]3C(=NOC[C@@H](O)COCc3ccco3)[C@H]1CC2`, the z-score in experiment [1] is -0.466; in [2], 0.626 (inactive); in experiment [3], -0.617 (inactive); in experiment [5] it was -0.613 (inactive); in [6], -1.11 (inactive); in [7], 0.243 (inactive). Moreover, the z-score in [8] is 0.047 (inactive); in experiment [9] it was -0.257. The composite z-score is -0.337 (inactive) in experiment [4] and -0.117 in [10].

For the molecule `O=C1OCCC=C1C(O)CCc1ccccc1` (stereo not given), the z-score in experiment [1] is 0.0362; in experiment [2] it was -0.567 (inactive); in experiment [3], -0.649 (inactive); in [5], -0.564 (inactive); in experiment [6], -0.415 (inactive); in [7], 0.258 (inactive). Moreover, the z-score in experiment [8] is 0.137 (inactive); in experiment [9] it was -0.573. Further, the composite z-score is -0.0757 (inactive) in [4] and -0.202 in experiment [10].

For the molecule `C[C@@H](c1ccccc1)N1C(=O)[C@H]2[C@H]3[C@H](O)[C@H](O)CC(=NOCc4ccccc4)[C@H]3CC[C@H]2C1=O`, the z-score in experiment [1] is -0.137; in experiment [2] it was -0.18 (inactive); in experiment [3], -1.03 (inactive); in experiment [5], -0.179 (inactive); in [6] it was 0.783 (inactive); in experiment [7] it was 0.273 (inactive). The z-score in [8] was 1.12 (inactive); in experiment [9] it was 0.76. The composite z-score in experiment [4] is -0.964 (inactive); in experiment [10] it was -0.184.

With `C[C@H]1CC[C@H]2C(=O)O[C@H](COc3ccc(C(C)(C)C)cc3)CN2[C@@H]1c1ccc(Br)cc1`, the z-score in [1] was -0.158; in experiment [2], -0.407 (inactive); in experiment [3], 0.422 (inactive); in experiment [5], -0.409 (inactive); in experiment [6], -0.0809 (inactive); in experiment [7] it was -1.42 (inactive). Besides, the values for the z-score in [8] and in [9] were -1.37 (inactive) and 0.432, respectively. The composite z-score in [4] is 0.159 (inactive); in experiment [10], -0.19.

On to `COc1cccc([C@H]2Oc3ccc(OC)cc3C(=NO[C@@H](C)c3cn([C@H](CO)Cc4ccccc4)nn3)[C@@H]2O)c1`, for which the z-score in [1] was -1.02; in [2] it was -0.0439 (inactive); in experiment [3], -0.162 (inactive); in experiment [5], -0.102 (inactive); in [6], -0.0779 (inactive); in experiment [7] it was -0.712 (inactive). Moreover, the z-score in experiment [8] is -2.86 (inactive); in experiment [9] it was 0.22. Moreover, the composite z-score in [4] is 0.757 (inactive); in experiment [10], -0.0367.

`CC(C)CON=C1C[C@@H](O)[C@@H](O)[C@@H]2[C@@H]3C(=O)N(C4CCCCC4)C(=O)[C@@H]3CC[C@@H]12`: the z-score is -0.577 in [1]; -4.72 (inactive) in experiment [2]; 0.119 (inactive) in [3]; -0.294 (inactive) in experiment [5]; 0.523 (inactive) in experiment [6]; -0.3 (inactive) in [7]. Besides, the z-score in experiment [8] was -1.17 (inactive); in experiment [9] it was -0.0596. The composite z-score in experiment [4] was -0.508 (inactive); in experiment [10], 0.0159.

As to `Cc1ccc(S(=O)(=O)N[C@H]2COC(=O)CC=C[C@@H](C)COC(=O)CC=C[C@@H]2C)cc1`, the z-score in experiment [1] was -0.118; in experiment [2], -0.603 (inactive); in [3], 0.186 (inactive); in experiment [5], -0.319 (inactive); in [6], 0.313 (inactive); in [7], 0.0613 (inactive). Besides, the results for the z-score in [8] and in experiment [9] were -0.0105 (inactive) and 0.108, respectively. The composite z-score in [4] was -0.765 (inactive); in experiment [10] it was -0.239.
